GLS inhibitor – inhibitors of human glutaminase (GLS); 410,000 compounds, 0.21% hits; AID 624170; O94925; GLS enzymatic activity, qHTS titration; Potency, µM (highest dose often 45.5 µM), hits mostly inhibitors
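hKGA; 45 mM KH2PO4 pH 8.2 + 0.02% Tween-20; cpd via pin tool; 1 mM Gln soln; GluOx/HRP/Amplex Red; RT 30 min; fluor. t0 & final.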
HP1b binding inh – inhibitors of HP1-beta chromodomain binding to methylated histone tails; P83916; AlphaScreen HP1-beta / biotin-H3K9me3 peptide binding; Potency, µM (top dose mostly 114 µM), actives largely listed as inhibitors; 390,000 compounds, 0.56% hits; AID 540317; further: nearly all actives have a fitted effect of over 70% in size
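Compound inhibition of the preformed complex between 50 nM HP1-beta and 50 nM biotinylated H3K9me3 peptide was read by AlphaScreen. Buffer was PBS pH 7.4 with 0.01% Tween-20. Incubations ran 30 min at room temperature, with 10 ug/mL donor/acceptor beads.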
JMJD2A Tudor inh – JMJD2A Tudor domain (human) inhibition; Potency, µM (titrated, usually from 114 µM), actives largely listed as inhibitors; AID 504339; AlphaScreen JMJD2A-Tudor / H3K4me3 peptide binding; 390,000 compounds, 4.4% hits; further: nearly all actives have a fitted effect of over 50% in size
Target sequence (O75164 whole entry, looked up, the tested form may be a part): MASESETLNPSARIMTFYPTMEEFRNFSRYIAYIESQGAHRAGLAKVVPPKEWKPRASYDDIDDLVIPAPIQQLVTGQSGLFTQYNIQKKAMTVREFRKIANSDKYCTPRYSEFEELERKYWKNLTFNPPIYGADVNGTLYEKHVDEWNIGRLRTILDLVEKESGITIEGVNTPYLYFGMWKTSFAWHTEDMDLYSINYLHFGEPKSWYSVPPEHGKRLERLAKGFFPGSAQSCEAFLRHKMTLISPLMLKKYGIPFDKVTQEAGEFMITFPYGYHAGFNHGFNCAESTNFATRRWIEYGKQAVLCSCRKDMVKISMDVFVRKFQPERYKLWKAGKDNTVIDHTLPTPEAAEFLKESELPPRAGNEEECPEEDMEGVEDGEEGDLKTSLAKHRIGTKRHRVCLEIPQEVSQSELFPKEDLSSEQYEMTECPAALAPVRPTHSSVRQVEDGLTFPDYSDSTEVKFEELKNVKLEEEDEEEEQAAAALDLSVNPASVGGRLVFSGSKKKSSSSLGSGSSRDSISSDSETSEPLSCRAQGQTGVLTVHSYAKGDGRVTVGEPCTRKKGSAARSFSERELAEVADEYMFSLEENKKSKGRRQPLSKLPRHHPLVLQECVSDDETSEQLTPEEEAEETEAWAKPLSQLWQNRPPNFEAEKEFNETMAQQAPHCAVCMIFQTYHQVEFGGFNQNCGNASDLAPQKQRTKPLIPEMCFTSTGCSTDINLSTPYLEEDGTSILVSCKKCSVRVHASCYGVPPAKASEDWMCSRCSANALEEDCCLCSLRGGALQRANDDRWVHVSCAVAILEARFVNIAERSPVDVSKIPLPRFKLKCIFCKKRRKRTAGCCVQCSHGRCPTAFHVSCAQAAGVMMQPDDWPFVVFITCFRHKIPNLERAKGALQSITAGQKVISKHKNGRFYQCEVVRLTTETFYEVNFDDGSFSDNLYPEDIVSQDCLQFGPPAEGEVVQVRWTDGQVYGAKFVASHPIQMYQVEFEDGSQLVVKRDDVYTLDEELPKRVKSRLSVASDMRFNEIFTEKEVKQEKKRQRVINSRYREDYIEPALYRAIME
G9a inh – G9a (human) methyltransferase inhibition. Q96KQ7. G9a H3K9 monomethylation, AlphaScreen, 2 h. Potency, µM (top dose mostly 102 µM), usual class: inhibitors. 350,000 compounds, 8.8% hits. AID 504332; further: nearly all actives have a fitted effect of over 75% in size
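Methyltransferase reactions run at room temperature for 2 h (20 nM enzyme, 500 nM biotin-H3K9 peptide, 20 uM SAM) after a 15 min compound preincubation; product detected by AlphaScreen beads and anti-H3K9me1 antibody.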
BAZ2B inh – inhibitors of human BAZ2B bromodomain. 360,000 compounds, 4.4% hits. Potency, µM (highest dose often 114 µM), actives largely listed as inhibitors. AlphaScreen BAZ2B-H3K14Ac peptide displacement; further: nearly all actives have a fitted effect of over 60% in size
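Multi-concentration screen (max 110 uM) measuring displacement of acetylated histone H3 peptide from BAZ2B by AlphaScreen, using 50 nM protein, 50 nM peptide and 10 ug/mL streptavidin donor plus Ni-chelate acceptor beads.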
Numbers stand for hits; n = inactive; u = inconclusive; x = no result shown; [ ] = another dose, or the depositor's remark. Most compounds without a hit are left out; they make up all but 10% or so of the library. The call rests on the fitted dose curve; in most records, active means well fitted curve in the direction sought with a large enough effect; inconclusive means small, poorly fitted or top-dose-only effect, or another doubt; inactive means no such curve, though single readings can be large; an effect the other way counts as inactive or inconclusive.

SMILES | GLS inhibitor | HP1b binding inh | JMJD2A Tudor inh | G9a inh | BAZ2B inh
Cc1ccc(-c2nc(Nc3ccc(N4CCOCC4)cc3)c3ccccc3n2)cc1 | n | u | 40µM | x | 32µM
CC(=O)NC(NC(C)=O)c1cccc(OCc2ccccc2)c1 | n | n | n | n | n
C[C@@H]1CN([C@H](C)CO)C(=O)CCCn2cc(nn2)CO[C@H]1CN(C)C(=O)Nc1cccc(C(F)(F)F)c1 | n | x | x | x | x
O=C(CN1CCOCC1)NNC(=O)c1ccc([N+](=O)[O-])cc1 | n | n | n | 50.1µM | n
O=C(OCC(=O)N(C1CCCCC1)C1CCCCC1)c1cnccn1 | n | n | n[11.4 µM] | n | n
C#CCOCCOCCOCCNc1nc(N2CCN(C(=O)[C@H](Cc3cc4ccccc4[nH]3)n3cc([C@@H](N)C(C)CC)nn3)CC2)nc(N2CCN(C(=O)[C@H](CCCCN)n3cc([C@@H](N)CC(C)C)nn3)CC2)n1 (some centres undefined) | n | n | 44.7µM | n[12.7 µM] | 35.5µM
O=C(NC(=S)NNC(=O)c1ccccc1O)c1cccnc1 | n | n | 56µM | 13µM | u
CCCCN(C)C(=O)c1ccc(S(=O)(=O)N2CCOCC2)cc1 | n | n | n | n | n
Cc1ccc(CNC(=O)CSCc2cccc(F)c2)cc1 | u | n | 50µM | n | x
CCN(CC(=O)NC(C)(C)C)C(=O)c1ccccc1SCC(=O)NC1CCCCCCC1 | n | n | n | n[12.7 µM] | n
COc1ccc(C2CC(=O)C=C(NCCC(C)C)C2)cc1 (centres undefined) | n | n | n | n | n
O=C1CC(Nc2ccc(N3CCOCC3)cc2)C(=O)N1c1cccc(C(F)(F)F)c1 (centres undefined) | n | n | u | 14µM | 56µM
C/C(=N\Nc1ccccc1)c1c(O)cc(C)oc1=O | n | n | n | 2.51µM | n
O=C(COc1ccc(Cl)cc1)Nc1cccc(-c2ccc3nncn3n2)c1 | n | n | n | n | x
O=C(NCc1n[nH]c(=S)n1-c1ccc(Cl)c(Cl)c1)c1cccs1 | n | n | n | u | u
S=c1[nH]nc(-c2ccc(Cl)cc2)n1-c1ccc2c(c1)OCCO2 | n | n | u | 1.8µM | n
CCN(CC)S(=O)(=O)c1cccc(C(=O)NCC(c2ccccc2)N(C)C)c1 (centres undefined) | n | n | n | u | x
O=C(NC(=S)Nc1ccccc1N1CCCCC1)c1ccc(F)cc1Cl | n | n | n | n[12.7 µM] | n
COc1ccc(-c2oc(=O)c3cc(OC)c(OC)cc3c2/C=C/c2ccc([N+](=O)[O-])cc2)cc1 | n | n | u | x | x
C/C=C(/C)C(=O)Nc1cccc(C2=NOC3(C2)C[C@H](C(N)=O)N(C(=O)c2ccc(Cl)cc2)C3)c1 (some centres undefined) | n | n | n | n[12.7 µM] | n
O=C(CN1CCOCC1)Nc1nc2ccc(Br)cc2s1 | x | n | n | 50.1µM | n
Cc1ccccc1N=C(N)Nc1ccccc1C | n | n | n | n[12.7 µM] | n
Cc1cc(/C=N/n2c(COc3ccccc3C)nc3ccccc3c2=O)c(O)c([N+](=O)[O-])c1 | n | u | 25µM | u | u
CN(C)CCCN(C(=O)c1ccc2c(c1)CCCC2)c1nc2ccc(F)cc2s1 | n | n | u | 45µM | u
O=C(NN1C(=O)/C(=C/c2cccs2)SC1=S)c1ccccc1 | n | n | n | n | n
SMILES | GLS inhibitor | HP1b binding inh | JMJD2A Tudor inh | G9a inh | BAZ2B inh
Cc1cccc(C)c1N1CCN(C(=O)Nc2ccc3c(c2)OCCO3)CC1 | n | n | 50µM | n | u
N#C/C(=C/c1ccc(-c2ccccc2[N+](=O)[O-])o1)C(N)=O | n | n | n | n | n
COc1ccc(S(=O)(=O)N2CCN(Cc3cc(OC)c(OC)c(OC)c3)CC2)cc1 | n | u | 3.16µM | x | u
COc1ccccc1OCCCN1CCC(C(O)(c2ccccc2)c2ccccc2)CC1 | n | x | x | x | x
CCOC(=O)C1(Cc2ccccc2C)CCCN(Cc2cc(OC)c(O)c(OC)c2)C1 (centres undefined) | u | n | n | 45µM | n
Cc1ccc(Cn2cnc3nc4c(cc3c2=O)CCCC4)cc1 | n | n | n | n | n
Cc1ccc2nc(N(CCCN(C)C)C(=O)c3sc4ccccc4c3Cl)sc2c1 | n | u | 45µM | 50µM | u
C=CCN(CC=C)c1cnn(-c2nc3ccccc3[nH]2)c(=O)c1Cl | n | n | n | u | u
Cc1ccc([C@H]2C(C(=O)O)=CC[C@@H](c3ccc(C(C)C)cc3)N2S(=O)(=O)c2ccc(C)cc2)cc1 | n | n | u | x | x
CCCC(=O)N(Cc1cc(=O)[nH]c2ccccc12)c1ccc(C)cc1C | n | n | n | u | n
CCC1CCCCN1CC(C)(C)NS(=O)(=O)c1ccccc1 (centres undefined) | n | u | 4.5µM | 7.1µM | u
Cc1ccc(NC(=O)CSc2nnc(C)c(=O)n2N)c(C)c1 | n | n | n | 1.8µM | 50µM
CCOC(=O)C(Cc1ccccc1)(Cc1ccccc1)C(C)=O | n | n | n | n | n
[O-][n+]1c(/C=C/c2ccccc2)ccc2ccccc21 | n | n | n | n | u
O=C(NCc1ccccn1)C(=O)C1C(=O)Nc2ccccc21 (centres undefined) | n | n | n | 50µM | 79µM
COCCCNC(=O)c1ccc(Cn2c(=O)c3ccccc3n(Cc3ccc(Cl)cc3)c2=O)cc1 | n | n | n | n | n
COc1ccc(-n2cc(-c3ccccc3)[nH]c2=S)cc1 | n | n | 8.9µM | 1.6µM | u
COc1ccc(-n2c(Cc3cccs3)nnc2SCC(=O)Nc2ccc3c(c2)OCCO3)cc1 | n | n | n | u | n
COc1cc(-c2nnc(NC(=O)c3ccc(S(=O)(=O)N4CCOCC4)cc3)o2)cc(OC)c1OC | x | x | x | n | n
CCN(CCCNC(=O)c1cn(CC)c2ccc(S(=O)(=O)N(C)C)cc2c1=O)c1cccc(C)c1 | n | n | u | 35.5µM | u
Cc1ccc(NC(=O)Cc2ccc(-n3cccc3)cc2)c(C)c1 | n | n | n | n | 50µM
CC(=O)OCCCNc1cc(SCc2ccco2)c2nonc2c1[N+](=O)[O-] | n | u | 50µM | u | u
CCn1c(SCC(=O)c2ccc(Cl)cc2)nnc1-c1ccoc1C | n | n | 50.1µM | n | n
CC(NC(=O)[C@H](C)NC(=O)N1CCn2c1nc1ccccc12)c1ccccc1 (some centres undefined) | n | n | n | n | n
COc1cc(C)ccc1OCCOCCOc1ccccc1Br | n | n | n | x | n

From PubChem BioAssay
